Measured values: ChEMBL document CHEMBL1961873, “Compounds: GSK PKIS; Assays: Nanosyn kinase panel” (2012)

Tests used:
[1] = molecular target: High affinity nerve growth factor receptor (Homo sapiens) (UniProt P04629); conditions: at 1 µM;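 also: each value is the mean percent inhibition of TRKA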
[2] = molecular target: BDNF/NT-3 growth factors receptor (Homo sapiens) (UniProt Q16620); conditions: at 0.1 µM
[3] = molecular target: BDNF/NT-3 growth factors receptor (Homo sapiens) (UniProt Q16620); conditions: at 1 µM
[4] = molecular target: NT-3 growth factor receptor (Homo sapiens) (UniProt Q16288); conditions: at 0.1 µM
[5] = molecular target: NT-3 growth factor receptor (Homo sapiens) (UniProt Q16288); conditions: at 1 µM
[6] = molecular target: T1, Tyrosine-protein kinase TXK (Homo sapiens) (UniProt P42681); conditions: at 0.1 µM
T1 sequence (whole entry): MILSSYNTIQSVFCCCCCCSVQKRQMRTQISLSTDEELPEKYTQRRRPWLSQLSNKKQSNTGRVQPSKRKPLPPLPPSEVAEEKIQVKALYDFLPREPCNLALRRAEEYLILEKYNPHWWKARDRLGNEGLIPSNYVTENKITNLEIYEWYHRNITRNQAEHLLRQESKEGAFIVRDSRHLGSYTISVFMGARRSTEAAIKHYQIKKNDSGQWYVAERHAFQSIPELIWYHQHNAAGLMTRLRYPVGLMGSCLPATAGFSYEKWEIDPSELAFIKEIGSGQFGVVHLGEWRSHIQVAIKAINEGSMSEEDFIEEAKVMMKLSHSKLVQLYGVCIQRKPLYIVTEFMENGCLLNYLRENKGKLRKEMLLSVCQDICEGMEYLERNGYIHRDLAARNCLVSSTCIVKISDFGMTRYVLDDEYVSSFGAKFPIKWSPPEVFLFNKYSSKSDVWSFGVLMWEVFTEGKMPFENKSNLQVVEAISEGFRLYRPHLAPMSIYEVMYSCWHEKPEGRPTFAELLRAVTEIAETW

[7] = molecular target: T1, Tyrosine-protein kinase TXK (Homo sapiens); conditions: at 1 µM
[8] = molecular target: Non-receptor tyrosine-protein kinase TYK2 (Homo sapiens) (UniProt P29597); conditions: at 0.1 µM;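 also: each value is a mean of the inhibition readings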
[9] = molecular target: T2, Dual specificity protein kinase TTK (Homo sapiens) (UniProt P33981); conditions: at 1 µM;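 also: reported figures are mean TTK inhibition at 1 µM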
T2 sequence (whole entry): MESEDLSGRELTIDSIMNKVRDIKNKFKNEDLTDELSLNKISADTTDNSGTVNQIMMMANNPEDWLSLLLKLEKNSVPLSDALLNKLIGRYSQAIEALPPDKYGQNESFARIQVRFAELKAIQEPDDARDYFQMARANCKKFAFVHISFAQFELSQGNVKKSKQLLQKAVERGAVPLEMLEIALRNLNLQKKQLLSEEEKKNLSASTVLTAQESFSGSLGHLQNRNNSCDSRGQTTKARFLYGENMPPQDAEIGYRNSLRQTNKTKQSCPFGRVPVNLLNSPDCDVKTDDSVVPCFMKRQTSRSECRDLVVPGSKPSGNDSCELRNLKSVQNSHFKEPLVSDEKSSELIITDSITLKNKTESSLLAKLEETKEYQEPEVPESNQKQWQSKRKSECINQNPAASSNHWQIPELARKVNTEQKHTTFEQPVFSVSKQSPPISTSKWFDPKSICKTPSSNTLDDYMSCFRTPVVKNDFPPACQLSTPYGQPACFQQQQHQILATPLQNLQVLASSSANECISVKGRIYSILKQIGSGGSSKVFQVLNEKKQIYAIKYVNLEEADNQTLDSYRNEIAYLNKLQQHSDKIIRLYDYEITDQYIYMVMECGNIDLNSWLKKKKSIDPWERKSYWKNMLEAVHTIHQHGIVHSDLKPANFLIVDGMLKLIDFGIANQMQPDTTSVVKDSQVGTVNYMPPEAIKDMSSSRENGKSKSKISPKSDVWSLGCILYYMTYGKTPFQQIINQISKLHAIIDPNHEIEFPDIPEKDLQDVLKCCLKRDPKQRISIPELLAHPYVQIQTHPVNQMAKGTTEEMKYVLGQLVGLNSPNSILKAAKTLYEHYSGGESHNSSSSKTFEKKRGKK

[10] = molecular target: T3, Aurora kinase A (Homo sapiens) (UniProt O14965); conditions: at 0.1 µM
T3 sequence (whole entry): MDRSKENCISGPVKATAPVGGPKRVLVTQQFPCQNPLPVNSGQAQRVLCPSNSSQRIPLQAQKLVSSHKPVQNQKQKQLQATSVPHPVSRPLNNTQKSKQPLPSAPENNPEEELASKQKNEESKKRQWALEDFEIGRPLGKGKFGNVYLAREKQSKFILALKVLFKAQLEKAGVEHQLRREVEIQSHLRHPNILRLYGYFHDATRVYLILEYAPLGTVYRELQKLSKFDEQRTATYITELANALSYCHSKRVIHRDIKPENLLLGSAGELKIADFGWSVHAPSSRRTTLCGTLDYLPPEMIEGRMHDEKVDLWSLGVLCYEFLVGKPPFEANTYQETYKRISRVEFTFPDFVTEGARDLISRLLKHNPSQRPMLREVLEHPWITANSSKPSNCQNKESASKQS

[11] = molecular target: T3, Aurora kinase A (Homo sapiens); conditions: at 1 µM
[12] = molecular target: Aurora kinase B (Homo sapiens) (UniProt Q96GD4); conditions: at 0.1 µM
[13] = molecular target: Aurora kinase B (Homo sapiens) (UniProt Q96GD4); conditions: at 1 µM
[14] = molecular target: T4, Aurora kinase C (Homo sapiens) (UniProt Q9UQB9); conditions: at 0.1 µM
T4 sequence (whole entry): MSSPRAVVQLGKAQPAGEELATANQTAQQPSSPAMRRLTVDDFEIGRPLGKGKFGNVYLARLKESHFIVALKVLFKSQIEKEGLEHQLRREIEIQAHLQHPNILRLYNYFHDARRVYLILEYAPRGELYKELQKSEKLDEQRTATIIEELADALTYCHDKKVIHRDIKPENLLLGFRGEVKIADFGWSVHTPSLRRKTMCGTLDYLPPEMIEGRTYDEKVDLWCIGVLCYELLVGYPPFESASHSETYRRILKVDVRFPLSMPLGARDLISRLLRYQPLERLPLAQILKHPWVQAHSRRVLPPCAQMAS

[15] = molecular target: T4, Aurora kinase C (Homo sapiens); conditions: at 1 µM
[16] = molecular target: Serine/threonine-protein kinase 10 (Homo sapiens) (UniProt O94804); conditions: at 0.1 µM
[17] = molecular target: Serine/threonine-protein kinase 10 (Homo sapiens) (UniProt O94804); conditions: at 1 µM
[18] = molecular target: T5, Mitogen-activated protein kinase kinase kinase kinase 2 (Homo sapiens) (UniProt Q12851); conditions: at 0.1 µM
T5 sequence (whole entry): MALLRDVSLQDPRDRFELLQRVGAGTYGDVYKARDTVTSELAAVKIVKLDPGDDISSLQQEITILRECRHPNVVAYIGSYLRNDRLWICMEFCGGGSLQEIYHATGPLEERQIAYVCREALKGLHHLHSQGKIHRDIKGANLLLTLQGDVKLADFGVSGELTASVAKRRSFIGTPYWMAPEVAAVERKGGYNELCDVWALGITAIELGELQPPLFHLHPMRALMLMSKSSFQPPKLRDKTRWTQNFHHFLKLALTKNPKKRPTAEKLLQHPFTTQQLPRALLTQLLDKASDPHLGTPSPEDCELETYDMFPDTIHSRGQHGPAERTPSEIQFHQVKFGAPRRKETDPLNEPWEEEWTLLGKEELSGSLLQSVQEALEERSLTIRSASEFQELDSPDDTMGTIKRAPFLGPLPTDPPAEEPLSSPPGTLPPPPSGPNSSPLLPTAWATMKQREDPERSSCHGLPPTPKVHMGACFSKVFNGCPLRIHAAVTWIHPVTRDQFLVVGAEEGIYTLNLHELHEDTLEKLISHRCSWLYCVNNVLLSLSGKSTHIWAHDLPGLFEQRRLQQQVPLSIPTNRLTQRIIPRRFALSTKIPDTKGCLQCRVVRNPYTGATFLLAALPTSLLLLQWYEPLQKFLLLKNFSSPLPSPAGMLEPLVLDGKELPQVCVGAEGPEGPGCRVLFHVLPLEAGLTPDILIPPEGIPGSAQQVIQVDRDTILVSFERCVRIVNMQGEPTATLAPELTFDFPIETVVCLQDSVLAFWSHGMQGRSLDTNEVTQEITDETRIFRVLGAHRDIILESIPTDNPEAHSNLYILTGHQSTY

[19] = molecular target: T5, Mitogen-activated protein kinase kinase kinase kinase 2 (Homo sapiens); conditions: at 1 µM
[20] = molecular target: Mitogen-activated protein kinase kinase kinase kinase 4 (Homo sapiens) (UniProt O95819); conditions: at 0.1 µM
Chain of Mitogen-activated protein kinase kinase kinase kinase 4 (Homo sapiens) (O95819 2-1239 limits assumed): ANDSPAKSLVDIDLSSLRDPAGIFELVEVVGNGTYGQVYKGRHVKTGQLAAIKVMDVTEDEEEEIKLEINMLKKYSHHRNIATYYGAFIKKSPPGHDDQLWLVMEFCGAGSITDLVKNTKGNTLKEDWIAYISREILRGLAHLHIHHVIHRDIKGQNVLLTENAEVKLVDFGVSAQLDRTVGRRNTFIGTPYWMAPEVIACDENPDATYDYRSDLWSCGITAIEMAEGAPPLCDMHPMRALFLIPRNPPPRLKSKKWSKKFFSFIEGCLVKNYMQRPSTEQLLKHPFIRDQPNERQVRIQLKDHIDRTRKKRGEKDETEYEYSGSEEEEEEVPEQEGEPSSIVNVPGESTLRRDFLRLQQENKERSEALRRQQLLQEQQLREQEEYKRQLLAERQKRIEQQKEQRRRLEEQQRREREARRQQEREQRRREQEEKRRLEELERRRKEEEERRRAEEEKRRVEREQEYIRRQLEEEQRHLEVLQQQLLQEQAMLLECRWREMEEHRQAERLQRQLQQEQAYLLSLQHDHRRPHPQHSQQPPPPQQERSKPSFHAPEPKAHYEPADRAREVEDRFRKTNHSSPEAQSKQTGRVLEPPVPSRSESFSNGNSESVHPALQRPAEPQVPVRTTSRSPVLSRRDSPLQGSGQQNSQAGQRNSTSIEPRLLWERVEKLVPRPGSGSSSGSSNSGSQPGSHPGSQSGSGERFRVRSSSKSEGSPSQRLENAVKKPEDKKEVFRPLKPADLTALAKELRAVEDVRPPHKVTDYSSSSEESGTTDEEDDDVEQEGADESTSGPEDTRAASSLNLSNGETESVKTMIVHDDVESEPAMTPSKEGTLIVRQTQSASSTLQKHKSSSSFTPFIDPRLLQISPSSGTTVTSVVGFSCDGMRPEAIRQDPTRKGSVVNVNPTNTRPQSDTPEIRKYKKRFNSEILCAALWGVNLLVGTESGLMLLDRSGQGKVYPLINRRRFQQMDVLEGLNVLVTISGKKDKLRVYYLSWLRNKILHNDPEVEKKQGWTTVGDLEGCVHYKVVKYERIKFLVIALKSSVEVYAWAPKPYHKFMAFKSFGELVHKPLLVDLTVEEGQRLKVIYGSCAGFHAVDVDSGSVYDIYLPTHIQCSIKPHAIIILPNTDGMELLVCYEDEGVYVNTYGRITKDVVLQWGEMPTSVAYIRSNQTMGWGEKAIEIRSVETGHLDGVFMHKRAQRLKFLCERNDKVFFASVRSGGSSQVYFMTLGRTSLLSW

Chain of Aurora kinase B (Homo sapiens) (Q96GD4 whole entry): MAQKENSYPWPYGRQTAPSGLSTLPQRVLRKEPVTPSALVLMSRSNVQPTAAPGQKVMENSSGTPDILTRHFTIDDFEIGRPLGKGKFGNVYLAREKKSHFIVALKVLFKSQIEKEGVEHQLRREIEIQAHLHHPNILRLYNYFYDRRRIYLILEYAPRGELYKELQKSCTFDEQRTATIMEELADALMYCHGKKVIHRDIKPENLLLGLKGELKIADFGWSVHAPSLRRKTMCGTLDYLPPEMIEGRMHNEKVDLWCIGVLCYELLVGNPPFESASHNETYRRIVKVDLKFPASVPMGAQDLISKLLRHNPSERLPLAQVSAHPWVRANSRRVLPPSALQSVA
Chain of BDNF/NT-3 growth factors receptor (Homo sapiens) (Q16620 32-822 limits assumed): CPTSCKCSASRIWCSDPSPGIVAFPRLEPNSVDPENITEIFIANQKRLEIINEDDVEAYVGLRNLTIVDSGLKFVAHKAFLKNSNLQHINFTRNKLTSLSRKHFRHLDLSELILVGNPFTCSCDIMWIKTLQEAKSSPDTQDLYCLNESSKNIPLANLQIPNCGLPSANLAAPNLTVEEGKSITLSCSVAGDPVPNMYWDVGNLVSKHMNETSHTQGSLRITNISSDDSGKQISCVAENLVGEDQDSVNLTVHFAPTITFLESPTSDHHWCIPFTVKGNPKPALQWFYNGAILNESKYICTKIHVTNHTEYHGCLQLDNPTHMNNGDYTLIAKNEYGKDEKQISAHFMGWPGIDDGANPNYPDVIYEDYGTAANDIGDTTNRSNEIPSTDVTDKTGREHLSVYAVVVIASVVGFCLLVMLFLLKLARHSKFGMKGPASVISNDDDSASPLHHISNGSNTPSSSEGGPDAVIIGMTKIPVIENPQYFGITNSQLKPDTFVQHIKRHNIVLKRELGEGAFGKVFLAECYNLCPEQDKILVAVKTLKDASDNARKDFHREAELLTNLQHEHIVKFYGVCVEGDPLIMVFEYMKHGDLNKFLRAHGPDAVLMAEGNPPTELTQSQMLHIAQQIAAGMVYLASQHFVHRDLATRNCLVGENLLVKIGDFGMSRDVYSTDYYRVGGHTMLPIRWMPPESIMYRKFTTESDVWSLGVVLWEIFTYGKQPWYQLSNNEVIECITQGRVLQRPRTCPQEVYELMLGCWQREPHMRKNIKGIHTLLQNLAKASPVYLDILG
Chain of Non-receptor tyrosine-protein kinase TYK2 (Homo sapiens) (P29597 whole entry): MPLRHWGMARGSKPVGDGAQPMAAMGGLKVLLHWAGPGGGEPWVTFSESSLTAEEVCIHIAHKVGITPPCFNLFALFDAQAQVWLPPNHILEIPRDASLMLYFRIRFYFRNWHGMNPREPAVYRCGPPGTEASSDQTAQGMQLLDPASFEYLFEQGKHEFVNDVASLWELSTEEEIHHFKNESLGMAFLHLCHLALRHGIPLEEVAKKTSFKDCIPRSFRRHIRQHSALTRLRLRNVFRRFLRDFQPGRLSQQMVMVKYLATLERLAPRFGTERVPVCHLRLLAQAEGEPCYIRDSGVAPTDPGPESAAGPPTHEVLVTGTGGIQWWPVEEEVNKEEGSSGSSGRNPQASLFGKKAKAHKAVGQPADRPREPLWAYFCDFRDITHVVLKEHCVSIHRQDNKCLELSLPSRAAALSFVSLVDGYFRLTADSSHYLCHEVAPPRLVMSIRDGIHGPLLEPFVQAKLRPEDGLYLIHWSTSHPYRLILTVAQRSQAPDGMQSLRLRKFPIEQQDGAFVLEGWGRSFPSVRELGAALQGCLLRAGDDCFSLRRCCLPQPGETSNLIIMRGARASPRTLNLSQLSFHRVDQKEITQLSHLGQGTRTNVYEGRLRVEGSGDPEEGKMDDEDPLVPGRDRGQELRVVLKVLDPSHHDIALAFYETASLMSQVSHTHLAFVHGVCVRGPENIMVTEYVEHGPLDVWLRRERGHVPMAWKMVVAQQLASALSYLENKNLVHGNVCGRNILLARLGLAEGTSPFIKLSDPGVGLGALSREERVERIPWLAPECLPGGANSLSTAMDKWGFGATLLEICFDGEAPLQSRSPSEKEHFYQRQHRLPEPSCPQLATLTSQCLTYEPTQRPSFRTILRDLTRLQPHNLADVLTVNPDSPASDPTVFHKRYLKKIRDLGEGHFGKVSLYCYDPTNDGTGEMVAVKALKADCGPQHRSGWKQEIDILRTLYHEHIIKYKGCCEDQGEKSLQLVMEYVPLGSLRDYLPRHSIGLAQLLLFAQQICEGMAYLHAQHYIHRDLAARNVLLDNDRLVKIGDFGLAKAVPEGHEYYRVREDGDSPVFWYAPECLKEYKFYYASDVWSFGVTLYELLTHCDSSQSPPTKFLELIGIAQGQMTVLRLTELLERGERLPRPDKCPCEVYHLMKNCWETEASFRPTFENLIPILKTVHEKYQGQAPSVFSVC
Chain of NT-3 growth factor receptor (Homo sapiens) (Q16288 32-839 limits assumed): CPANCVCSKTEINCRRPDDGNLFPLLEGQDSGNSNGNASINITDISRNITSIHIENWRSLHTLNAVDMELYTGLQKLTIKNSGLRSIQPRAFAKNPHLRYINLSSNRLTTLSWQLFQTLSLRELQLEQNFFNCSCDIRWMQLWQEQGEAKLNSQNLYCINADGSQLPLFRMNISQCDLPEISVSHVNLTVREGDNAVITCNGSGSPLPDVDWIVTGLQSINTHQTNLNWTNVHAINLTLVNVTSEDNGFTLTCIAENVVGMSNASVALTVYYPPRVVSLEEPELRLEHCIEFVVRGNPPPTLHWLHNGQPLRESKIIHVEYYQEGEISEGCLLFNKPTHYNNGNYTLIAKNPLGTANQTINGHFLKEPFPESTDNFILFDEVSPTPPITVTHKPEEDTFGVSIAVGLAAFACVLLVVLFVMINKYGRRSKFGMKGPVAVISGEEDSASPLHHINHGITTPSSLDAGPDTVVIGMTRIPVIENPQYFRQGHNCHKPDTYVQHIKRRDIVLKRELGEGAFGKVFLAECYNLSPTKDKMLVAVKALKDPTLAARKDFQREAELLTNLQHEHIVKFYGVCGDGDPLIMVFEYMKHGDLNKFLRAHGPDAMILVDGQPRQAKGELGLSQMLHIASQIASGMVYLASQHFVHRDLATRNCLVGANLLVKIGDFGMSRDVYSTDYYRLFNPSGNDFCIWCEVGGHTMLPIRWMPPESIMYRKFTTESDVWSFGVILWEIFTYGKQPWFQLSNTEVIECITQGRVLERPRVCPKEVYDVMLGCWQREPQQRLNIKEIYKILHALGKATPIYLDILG

SMILES	inhibition [1] [%]	inhibition [2] [%]	inhibition [3] [%]	inhibition [4] [%]	inhibition [5] [%]	inhibition [6] [%]	inhibition [7] [%]	inhibition [8] [%]	inhibition [9] [%]	inhibition [10] [%]	inhibition [11] [%]	inhibition [12] [%]	inhibition [13] [%]	inhibition [14] [%]	inhibition [15] [%]	inhibition [16] [%]	inhibition [17] [%]	inhibition [18] [%]	inhibition [19] [%]	inhibition [20] [%]
CS(=O)(=O)CCN(CC#N)Cc1ccc(-c2ccc3ncnc(Nc4ccc(OCc5cccc(F)c5)c(Cl)c4)c3c2)o1	4.12	1.7	3.2	1.69	1.13	-2.35	-2.94	-3.9	5.67	-2.58	-0.17	-3.61	0.96	-4.78	1.4	3.25	7.32	-0.14	-0.7	3.8
NCc1ccc(-c2nc(-c3ccc(Cl)c(O)c3)c(-c3ccncc3)[nH]2)cc1	-1.42	-0.05	0.73	-0.91	1.61	18.9	61.1	1.75	7.44	1.53	9.73	1.17	6.56	1.89	5.03	1.42	23.7	3.14	4.41	4.02
CNC(=O)c1cncc(/C=C/c2c(Cl)cccc2Cl)c1	6.89	2.99	4.39	2.24	2.7	5.28	22.7	-2.78	18.3	0.59	0.47	-2.93	2.43	-4.44	0.68	6.82	10.6	1.03	2.47	8.94
CC1=C(C(=O)Nc2ccc3[nH]ncc3c2)C(c2ccc3ccccc3c2)CC(=O)N1 (stereo not given)	2.53	1.18	4.38	5.87	5.78	2.76	8.34	0.09	-0.04	7.34	70.6	4.02	22	3.09	32.8	2.65	2.84	1.47	3.14	2.51
Cc1ccc(C(=O)NC2CCCCC2)cc1-c1ccc(C(=O)NCC2CC2)cc1	2.19	0.88	-0.15	0.18	-0.57	4.64	5.63	1.37	8.51	4.04	4.4	3.05	7.57	2.71	14	7.27	6.5	2.78	2.05	2.48
CN1CCC(C(=O)Nc2n[nH]c3nnc(-c4ccccc4)cc23)CC1	1.65	2.71	5.68	2.52	6.56	2.62	4.13	-3.53	15	3.39	8.78	3.81	9.47	4.39	-2.07	8.49	9.99	0.73	3.35	6.6
Nc1ncnc2occ(-c3ccc(NC(=O)Nc4cc(C(F)(F)F)cc(C(F)(F)F)c4)cc3)c12	94.1	42.3	86.4	39	87.4	1.73	4.45	-8.39	3.75	2.66	46	10.6	44.5	1.5	79.7	9.76	29	15.7	48.9	2.54
